Data: PubChem BioAssay (Tox21)
Inconclusive results are not listed. Activity calls are given as the source filed them. Unless noted, the call rests on the fitted dose curve; in most records, active means well fitted curve in the direction sought with a large enough effect in the repeat runs; inconclusive means weak or mixed curves; inactive means no such curve, though single readings can be large; an effect the other way counts as inactive or inconclusive.

How the values were obtained:
[1] = qHTS assay to identify small molecule antagonists of the estrogen related receptor (ERR) signaling pathway from Tox21 library - cell viability counter screen (AID 1224834); further: nearly all actives have a fitted effect of over 30% in size
In short: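 Seeded ERR cells were rested 6 h at 37 C/5% CO2 before compounds, positive and negative controls or DMSO were added. Incubation continued for 17.5 h, and viability was then quantified by CellTiter-Fluor fluorescence.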

[2] = biological target: Luciferin 4-monooxygenase (Photinus pyralis) (UniProt P08659); assay: qHTS assay to identify small molecule inhibitors of firefly luciferase (AID 1224835); further: nearly all actives have a fitted effect of over 25% in size; further: potency means the concentration at half of the fitted maximal effect
In short: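 Inhibition of purified Photinus luciferase is measured by luminescence. Substrate levels (D-luciferin, ATP) sit at their KM values. Each compound is tested in a concentration series.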

[3] = qHTS assay to identify small molecule agonists of the constitutive androstane receptor (CAR) signaling pathway - cell viability counter screen (AID 1224836); further: nearly all actives have a fitted effect of over 45% in size
In short: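 Fluorescence from CellTiter-Fluor indicates live cells after 23 h exposure. The human hepatoma line expresses hCAR and a CYP2B6-2.2kb reporter. Incubation medium contains 0.75 uM PK11195 (final).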

[4] = qHTS assay to identify small molecule antagonists of the constitutive androstane receptor (CAR) signaling pathway - cell viability counter screen (AID 1224837); further: nearly all actives have a fitted effect of over 45% in size
In short: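 To flag cytotoxic false antagonists, HepG2 hCAR/CYP2B6-2.2kb cells were treated 23 hr with 15-concentration compound series and 50 nM CITCO at 37 C/5% CO2; CellTiter-Fluor fluorescence was the measured end point.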

[5] = qHTS assay to identify small molecule antagonists of the estrogen related receptor signaling pathway with the pleiotropic PPARgamma coactivator (PGC) from Tox21 10K library (AID 1224841; call rule not given here; further: actives are mostly falling curves and most rising ones were filed inactive; nearly all actives have a fitted effect of over 50% in size)
In short: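 Test chemicals dissolved in DMSO were applied to pre-incubated (6 h) PGC/ERR cells at 2,000 cells/well for an 18 h, 37 C treatment; reporter luminescence was then read using One-Glo.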

[6] = qHTS assay to identify small molecule agonists of the estrogen related receptor signaling pathway with the pleiotropic PPARgamma coactivator (PGC) from Tox21 10K library (AID 1224842); further: nearly all actives have a fitted effect of over 15% in size
In short: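 Luminescence from One-Glo (30 min, room temperature) measured after PGC/ERR cells had 18 h at 37 C with pinned compound (23 nL in DMSO). Cells had been seeded at 2,000 per well and pre-incubated 6 h.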

[7] = biological target: Thyrotropin receptor (Homo sapiens) (UniProt P16473); assay: qHTS assay to identify small molecule agonists of the thyroid stimulating hormone receptor (TSHR) signaling pathway (AID 1224843; calls by dose curve; further: nearly all actives have a fitted effect of over 45% in size)
In short: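 Agonist activity read as cAMP rise via d2/cryptate HTRF competition, 1 h room-temperature detection, in HEK293 cells expressing TSHR. Fifteen-point titrations, each run in triplicate, with a 30 min room-temperature incubation beforehand.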

[8] = qHTS assay to identify small molecule agonists of the hypoxia (HIF-1) signaling pathway - cell viability counter screen (AID 1224844; calls by dose curve; further: nearly all actives have a fitted effect of over 50% in size)
In short: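 HRE-bla ME-180; 0.5% dFBS; cpd 17 h, 37C, 5% CO2; CellTiter-Glo lum., 30 min RT, post-FRET read, same wells.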

[9] = qHTS assay to identify small molecule agonists of H2AX (AID 1224845; active means well fitted activation curve with a large enough effect in the signal ratio in the repeat runs, not every such curve was filed as active; the % refers to the signal ratio)
In short: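 Phospho-H2AX Ser139 measured by HTRF (ex 320 nm; em 665 and 620 nm) after 24 hr antibody incubation. Compounds, 15 concentrations, 0.76% DMSO, were applied to CHO-K1 cells for 3hr at 37C before lysis.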

[10] = qHTS assay to identify small molecule agonists of the hypoxia (HIF-1) signaling pathway (AID 1224846; active means well fitted activation curve with a large enough effect in the signal ratio in the repeat runs, not every such curve was filed as active; the % refers to the signal ratio)
In short: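 Reporter induction in HRE-bla ME-180 cells is taken as agonism: cells sit 5 hrs after plating, receive compounds or DMSO only, incubate 17 hrs at 37C under 5% CO2, and are loaded with CCF4-AM for beta-lactamase FRET measurement.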

[11] = qHTS assay to identify small molecule antagonists of the estrogen related receptor (ERR) signaling pathway from Tox21 library (AID 1224848); further: nearly all actives have a fitted effect of over 50% in size
In short: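 Luciferase luminescence (ONE-Glo, 30 min room temperature) was the read-out. Cells of the NTP-supplied ERR line, 2,000 per well, were given 6 h at 37 C before compound addition in DMSO and 18 h exposure at 37 C.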

[12] = qHTS assay to identify small molecule agonists of the estrogen related receptor (ERR) signaling pathway from Tox21 library (AID 1224849; calls by dose curve; further: nearly all actives have a fitted effect of over 15% in size); conditions: ERR reporter cell line, ONE-Glo luciferase, 18 h; at 92.4 µM (top of the series) unless noted
In short: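 Tox21 compounds tested for ERR agonism in an NTP reporter cell line: 18 h treatment at 37 C, then ONE-Glo luminescence.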

[13] = qHTS RealTime-Glo MT Cell Viability Assay in HepG2 cells - 24 hour (AID 1224867); further: nearly all actives have a fitted effect of over 50% in size
In short: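 HepG2 cells were seeded at 600 cells/well together with NanoLuc luciferase and a cell-permeant prosubstrate, preincubated 5 h at 37 C/5% CO2, then pin-dosed with compounds in DMSO. Nonlytic luminescence from viable cells was read at each time point.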

[14] = qHTS RealTime-Glo MT Cell Viability Assay in HEK293 cells - 32 hour (AID 1224868)
In short: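 HEK293 cells were seeded at 600 cells/well together with NanoLuc luciferase and cell-permeant prosubstrate, preincubated 5 h at 37 C/5% CO2, then given compound in DMSO by pintool. Luminescence from viable-cell prosubstrate reduction was read repeatedly over 40 h.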

[15] = A CellTox Green Cytotoxicity Assay to monitor cytotoxicity in HEK293 cells - 0 hour (AID 1224869); further: nearly all actives have a fitted effect of over 50% in size
In short: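 Tox21 screen in HEK293: membrane-impermeant cyanine dye fluoresces on binding dead-cell DNA; compound pinned 5 h post-seeding, plates held at 37 C, signal read repeatedly through 40 h.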

[16] = biological target: Nuclear receptor subfamily 1 group I member 3 (Homo sapiens) (UniProt Q14994); assay: qHTS assay to identify small molecule antagonists of the constitutive androstane receptor (CAR) signaling pathway (AID 1224838);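 further: HepG2 cells stably expressing hCAR with CYP2B6 luciferase reporter stimulated by CITCO; nearly all actives have a fitted effect of over 40% in size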; further: potency means the concentration at half of the fitted maximal effect
In short: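 Human hepatoma HepG2 cells expressing hCAR and a CYP2B6 promoter (2.2 kb) luciferase construct; compound titration (15 points) with 50 nM CITCO final, 24 h at 37 C/5% CO2; luminescence via ONE-Glo after 30 min at room temperature.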

[17] = biological target: Nuclear receptor subfamily 1 group I member 3 (Homo sapiens) (UniProt Q14994); assay: qHTS assay to identify small molecule agonists of the constitutive androstane receptor (CAR) signaling pathway (AID 1224839); further: nearly all actives have a fitted effect of over 15% in size; further: potency means the concentration at half of the fitted maximal effect;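 on activation: HepG2 cells stably carrying human CAR and a CYP2B6 luciferase reporter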
In short: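 Stable hCAR/CYP2B6-2.2kb HepG2 line in DMEM with 10% FBS; compounds (15 concentrations) and 0.75 uM PK11195 final, 24 h at 37 C/5% CO2, then ONE-Glo luminescence after 30 min.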

[18] = qHTS assay to identify small molecule antagonists of the estrogen related receptor signaling pathway with the pleiotropic PPARgamma coactivator (PGC) from Tox21 10K library - cell viability counter screen (AID 1224840; active means well fitted cell-killing curve with a large enough effect in the repeat runs, not every such curve was filed as active; further: nearly all actives have a fitted effect of over 40% in size)
In short: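 Seeded PGC/ERR cells (2,000/well, 6 h, 37 C/5% CO2) get compound by pin tool; 17.5 h incubation at 37 C; CellTiter-Fluor added, 30 min, fluorescence measured.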

[19] = qHTS assay to identify small molecule agonists of H2AX - cell viability counter screen (AID 1224847; calls by dose curve; further: top concentration of the series differs between compounds; nearly all actives have a fitted effect of over 30% in size)
In short: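 Viability of CHO-K1 (wild type) cells after 3 hr compound exposure was measured by CellTiter-Glo luminescence.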
On the % scale 0 is the no-effect control and ±100 the full control effect.

Chain of Luciferin 4-monooxygenase (Photinus pyralis) (P08659 whole entry, looked up): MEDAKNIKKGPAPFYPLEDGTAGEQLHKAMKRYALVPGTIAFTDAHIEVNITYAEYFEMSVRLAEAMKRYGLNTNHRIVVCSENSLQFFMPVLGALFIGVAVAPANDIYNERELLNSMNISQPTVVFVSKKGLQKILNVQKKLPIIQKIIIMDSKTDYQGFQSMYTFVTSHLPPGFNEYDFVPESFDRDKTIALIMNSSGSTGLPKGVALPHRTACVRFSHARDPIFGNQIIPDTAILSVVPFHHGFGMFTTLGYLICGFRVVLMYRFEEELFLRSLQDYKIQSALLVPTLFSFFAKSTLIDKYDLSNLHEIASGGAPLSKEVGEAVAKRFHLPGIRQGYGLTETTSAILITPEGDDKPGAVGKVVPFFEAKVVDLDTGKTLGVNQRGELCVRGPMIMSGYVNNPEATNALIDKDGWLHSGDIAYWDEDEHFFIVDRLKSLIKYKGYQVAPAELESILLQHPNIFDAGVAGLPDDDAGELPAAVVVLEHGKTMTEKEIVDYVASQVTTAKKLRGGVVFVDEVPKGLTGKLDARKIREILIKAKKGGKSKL
Chain of Thyrotropin receptor (Homo sapiens) (P16473 whole entry, looked up): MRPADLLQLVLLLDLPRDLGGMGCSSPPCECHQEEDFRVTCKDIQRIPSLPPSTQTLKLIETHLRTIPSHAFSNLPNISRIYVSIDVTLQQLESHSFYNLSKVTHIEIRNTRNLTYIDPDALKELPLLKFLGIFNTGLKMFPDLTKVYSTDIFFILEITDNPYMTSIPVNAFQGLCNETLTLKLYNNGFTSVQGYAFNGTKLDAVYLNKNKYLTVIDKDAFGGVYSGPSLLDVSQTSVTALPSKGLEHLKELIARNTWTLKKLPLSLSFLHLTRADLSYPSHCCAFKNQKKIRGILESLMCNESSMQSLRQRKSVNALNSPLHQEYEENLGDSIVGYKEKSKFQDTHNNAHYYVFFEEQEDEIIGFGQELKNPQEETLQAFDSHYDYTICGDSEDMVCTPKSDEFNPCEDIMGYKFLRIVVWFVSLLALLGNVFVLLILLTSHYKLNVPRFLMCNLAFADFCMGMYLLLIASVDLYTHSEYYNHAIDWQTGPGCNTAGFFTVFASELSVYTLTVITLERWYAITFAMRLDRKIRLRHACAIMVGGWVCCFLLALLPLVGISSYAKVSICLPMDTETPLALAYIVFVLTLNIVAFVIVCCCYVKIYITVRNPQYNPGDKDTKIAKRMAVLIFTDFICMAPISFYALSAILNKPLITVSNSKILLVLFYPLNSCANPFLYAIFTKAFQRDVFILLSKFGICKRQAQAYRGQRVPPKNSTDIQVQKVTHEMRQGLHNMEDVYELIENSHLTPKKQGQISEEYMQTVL
Chain of Nuclear receptor subfamily 1 group I member 3 (Homo sapiens) (Q14994 whole entry, looked up): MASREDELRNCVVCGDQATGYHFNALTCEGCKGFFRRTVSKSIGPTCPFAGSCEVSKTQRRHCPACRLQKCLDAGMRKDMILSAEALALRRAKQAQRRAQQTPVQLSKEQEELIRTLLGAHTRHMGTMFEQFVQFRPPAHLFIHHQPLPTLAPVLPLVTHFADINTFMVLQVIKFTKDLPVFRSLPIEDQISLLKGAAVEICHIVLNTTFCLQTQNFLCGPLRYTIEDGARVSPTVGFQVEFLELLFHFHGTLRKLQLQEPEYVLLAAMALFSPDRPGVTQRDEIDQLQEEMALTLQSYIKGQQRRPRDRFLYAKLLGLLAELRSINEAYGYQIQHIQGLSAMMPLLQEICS

C/C(=C(\CCO)SS/C(CCO)=C(\C)N(C=O)Cc1cnc(C)nc1N)N(C=O)Cc1cnc(C)nc1N
inactive: Potency [1] | Potency [2] | Potency [3] | Potency [4] | Potency [5] | Potency [6] | Potency [7] | Potency [8] | Potency [9] | outcome [10] | Potency [11] | activity change, positive = activation [12] 3.66% [at 42.5 µM] | outcome [13] | Potency [14] | Potency [15]

C=CCCC
inactive: Potency [1] | Potency [2] | Potency [3] | Potency [16] | Potency [17] | Potency [18] | Potency [9] | outcome [10] | Potency [19] | outcome [13] | Potency [14] | Potency [15]

O=c1[nH][nH]c2ccccc12
active: Potency [16] 55.5 µM
inactive: Potency [1] | Potency [2] | Potency [3] | Potency [17] | Potency [18] | Potency [7] | Potency [8] | outcome [10] | Potency [19] | outcome [13] | Potency [15]

CC(COc1ccccc1)NC(C)C(O)c1ccc(O)cc1 (configuration not stated)
inactive: Potency [1] | Potency [2] | Potency [3] | Potency [16] | Potency [17] | Potency [6] | Potency [7] | Potency [8] | Potency [9] | outcome [10] | Potency [19] | activity change, positive = activation [12] 0.415% [at 42.5 µM] | outcome [13] | Potency [14] | Potency [15]

CNc1ccccc1
inactive: Potency [1] | Potency [2] | Potency [3] | Potency [4] | Potency [5] | Potency [6] | Potency [8] | outcome [10] | Potency [19] | outcome [13] | Potency [14] | Potency [15]

CC(C)(C)c1cc(C=O)cc(C(C)(C)C)c1O
inactive: Potency [1] | Potency [2] | Potency [3] | Potency [4] | Potency [7] | Potency [9] | outcome [10] | Potency [19] | outcome [13] | Potency [14] | Potency [15]

C=CC(O)CCCCC (configuration not stated)
inactive: Potency [1] | Potency [2] | Potency [3] | Potency [16] | Potency [17] | Potency [18] | Potency [6] | Potency [7] | Potency [8] | Potency [9] | outcome [10] | Potency [19] | activity change, positive = activation [12] 1.36% | outcome [13] | Potency [14] | Potency [15]

Cc1c(Cl)cccc1[N+](=O)[O-]
inactive: Potency [1] | Potency [2] | Potency [3] | Potency [4] | Potency [18] | Potency [8] | Potency [9] | outcome [10] | Potency [19] | outcome [13] | Potency [14] | Potency [15]

c1ccc(-c2ccc(-c3ccccc3)cc2)cc1
active: Potency [2] 0.82 µM | Potency [17] 3.53 µM
inactive: viability change, negative = cytotoxic [1] 0.464% [at 19 µM] | viability change, negative = cytotoxic [3] 4.23% [at 19 µM] | activity, negative = inhibition [16] 139% [at 19 µM] | viability change, negative = cytotoxic [18] 3.19% [at 19 µM] | activation (H2AX phosphorylation) [9] -0.824% [at 31.6 µM] | activation [10] -1.07% [at 15.8 µM] | activity change, negative = cytotoxicity [19] -0.782% [at 31.6 µM] | activity change, negative = cytotoxicity [13] 1.53% [at 15.8 µM] | activity change, negative = cytotoxic [14] 0.807% [at 15.8 µM] | cytotoxicity [15] -5.7% [at 15.8 µM]
